{"source": "PubChem BioAssay (NCI)", "note": "The panel holds about 83,000 compounds, 20% with a hit somewhere; the sample as a whole holds those more often.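 The endpoint reported here, percent growth, reads 100 for growth as untreated, 0 for no net growth and -100 for all cells dead.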 A number with no mark means an inactive call. Active and inactive are the calls of the source. How the source made its calls: active means growth percent below 10; inactive means the rest.", "data": [{"system": "SF-539 CNS", "assay": "NCI-60 one-dose screen, 48 h (100 = growth as untreated, 0 = no growth, -100 = all killed)", "conditions": "10 µM unless noted", "values": [{"compound": "CCn1c(Cc2ccccc2Nc2c(Cl)cccc2Cl)nnc1SCC(=O)Nc1cccc(OC)c1", "growth": "105%"}, {"compound": "COc1ccc2nc(C)cc(Sc3nc4ccccc4s3)c2c1", "growth": "55.4%"}, {"compound": "COc1cnc2c(c1)C(=O)c1c-2n(CCCN2CCN(C)CC2)c(=O)c2cc(Cl)ccc12", "growth": "14.7%"}, {"compound": "c1cn2cc(-c3ccc4ncn(C5CCCCC5)c4c3)nc(-c3ccc4c(c3)ncn4C3CCCCC3)c2n1", "growth": "-82.1% (active)"}, {"compound": "CN1C(=O)N(C)C2C1NN=c1s/c(=C\\c3ccc(C(F)(F)F)cc3)c(=O)n12", "note": "(stereo unspecified)", "growth": "3.31% (active)"}, {"compound": "CN1C(=O)N(C)C2C1NN=c1s/c(=C\\c3ccsc3)c(=O)n12", "note": "(stereo unspecified)", "growth": "40.2%"}, {"compound": "C/C(=N\\Nc1ccc([N+](=O)[O-])cn1)c1ccc(N)cc1", "growth": "93.7%"}, {"compound": "COc1ccccc1/C=N\\Nc1ccc([N+](=O)[O-])cn1", "growth": "98.7%"}, {"compound": "CCCCCCCCCCCCCCCCCC(=O)[O][Sn]([CH2]CCC)([CH2]CCC)[CH2]CCC", "growth": "-81.6% (active)"}, {"compound": "C[C@H](NC(=O)c1snnc1C1CC1)c1c(F)cccc1Cl", "growth": "96.6%"}, {"compound": "CC(C)c1cccc(C#N)c1", "growth": "109%"}, {"compound": "CN1C(=O)N(C)C2C1NN=c1s/c(=C\\c3ccc(Br)cc3)c(=O)n12", "note": "(stereo unspecified)", "growth": "7.53% (active)"}, {"compound": "O=C1SCN(Cc2ccccc2)CN1Cc1ccccc1", "growth": "104%"}, {"compound": "C[N+](C)(C)CC(=O)N/N=C\\c1ccco1", "growth": "95.3%"}, {"compound": "COc1cc(C2CC(c3ccc(Cl)cc3)=NN2C(C)=O)ccc1Oc1nc2c(c(=O)n(C)c(=O)n2C)n1C", "note": "(stereo unspecified)", "growth": "102%"}, {"compound": "CCN1CCN(Cc2ccc(NC(=O)Nc3ccc(-n4ccc5c(NC(=O)c6ccccc6)nccc54)cc3)cc2C(F)(F)F)CC1", "growth": "-48.4% (active)"}, {"compound": "Nc1nc(N)c2cc(NCc3ccc(Cl)c(Cl)c3)ccc2n1", "growth": "-89.9% (active)"}, {"compound": "O=c1oc2ccccc2cc1-c1cc(-c2ccc(-c3cc(-c4cc5ccccc5oc4=O)nc(-c4cc5ccccc5oc4=O)c3)cc2)cc(-c2cc3ccccc3oc2=O)n1", "growth": "93.2%"}, {"compound": "C=C1C(=O)O[C@H]2[C@H]1CC/C(COC(=O)N[C@@H](Cc1c[nH]c3ccccc13)C(=O)OC)=C\\CC[C@@]1(C)O[C@@H]21", "growth": "25.3%"}, {"compound": "COc1cc(OC)c(Cl)cc1N", "growth": "95.4%"}, {"compound": "COC(=O)c1ccc2c(c1)nc(-c1cc3ccccc3[nH]c1=O)n2-c1cc(C(C)(C)C)[nH]n1", "growth": "92.6%"}, {"compound": "Fc1ccc(-c2nc(-c3ccc(-c4nc5ccc(F)cc5[nH]4)cc3)no2)cc1", "growth": "69.2%"}, {"compound": "CCCC(CCC)(C(N)=O)C(=O)O", "growth": "120%"}, {"compound": "CNC(=O)OC1C(O[C@H]2C[C@H]3[C@@H]4CC=C5C[C@@H](O)CC[C@]5(C)[C@H]4CC[C@]3(C)[C@H]2[C@H](C)C(=O)CCC(C)C)OCC(O)C1OC1OCC(O)C(O)C1OC(=O)c1ccc(OC)cc1", "note": "(stereo partly specified)", "growth": "-53.5% (active)"}, {"compound": "CC(=O)O[C@@H]1CC2C(C)(C)CCCC2(C)C2=C1C(=O)C(C(C)C)=CC2=O", "note": "(stereo partly specified)", "growth": "-39.3% (active)"}, {"compound": "CC(=O)Oc1c(Cl)c(Cl)c(Cl)c(Cl)c1Cl", "growth": "86.3%"}, {"compound": "Oc1c(C(Nc2ccccc2Br)c2ccccc2)ccc2cccnc12", "note": "(stereo unspecified)", "growth": "19.9%"}, {"compound": "O=C1C(Cl)=C(Nc2cccc3ccccc23)C(=O)c2ccccc21", "growth": "107%"}, {"compound": "Nc1c(C(=O)Nc2ccccc2)sc2nc3c(cc12)C(=O)CCC3", "growth": "0.845% (active)"}, {"compound": "CCOCCNc1ccc(S(=O)(=O)c2ccc(N)cc2)cc1N", "growth": "109%"}, {"compound": "CCCCSc1ncnc2c1ncn2C1CCCCO1", "note": "(stereo unspecified)", "growth": "104%"}, {"compound": "CCNCCCn1c2c(c3ccc(Cl)cc3c1=O)C(=O)c1cc(OC)cnc1-2", "growth": "12%"}, {"compound": "COc1ccc2nc3ccccc3c(NCc3ccc(C)cc3)c2c1", "growth": "10.7%"}, {"compound": "C=CCOC(=O)C1=C(C)NC2=C(C(=O)CCC2)C1c1ccc(F)cc1", "note": "(stereo unspecified)", "growth": "102%"}, {"compound": "O=C(O)C(CCc1ccccc1)NCc1ccccc1", "note": "(stereo unspecified)", "growth": "89.8%"}, {"compound": "COc1ncnc2[nH]cc(CN3CCN(c4ccc(F)cc4)CC3)c12", "growth": "108%"}, {"compound": "O=S(=O)(Cc1ccc(Cl)cc1Cl)c1ccc(Cl)cc1", "growth": "12.7%"}, {"compound": "COc1ccc(-c2nc3ccccc3n3cccc23)cc1", "growth": "101%"}]}, {"system": "UACC-257 melanoma", "assay": "NCI-60 one-dose screen, 48 h (100 = growth as untreated, 0 = no growth, -100 = all killed)", "conditions": "10 µM unless noted", "values": [{"compound": "CCn1c(Cc2ccccc2Nc2c(Cl)cccc2Cl)nnc1SCC(=O)Nc1cccc(OC)c1", "growth": "97.6%"}, {"compound": "COc1ccc2nc(C)cc(Sc3nc4ccccc4s3)c2c1", "growth": "49%"}, {"compound": "COc1cnc2c(c1)C(=O)c1c-2n(CCCN2CCN(C)CC2)c(=O)c2cc(Cl)ccc12", "growth": "14.1%"}, {"compound": "c1cn2cc(-c3ccc4ncn(C5CCCCC5)c4c3)nc(-c3ccc4c(c3)ncn4C3CCCCC3)c2n1", "growth": "-71.5% (active)"}, {"compound": "CN1C(=O)N(C)C2C1NN=c1s/c(=C\\c3ccc(C(F)(F)F)cc3)c(=O)n12", "note": "(stereo unspecified)", "growth": "44.6%"}, {"compound": "CN1C(=O)N(C)C2C1NN=c1s/c(=C\\c3ccsc3)c(=O)n12", "note": "(stereo unspecified)", "growth": "60.9%"}, {"compound": "C/C(=N\\Nc1ccc([N+](=O)[O-])cn1)c1ccc(N)cc1", "growth": "105%"}, {"compound": "COc1ccccc1/C=N\\Nc1ccc([N+](=O)[O-])cn1", "growth": "108%"}, {"compound": "CCCCCCCCCCCCCCCCCC(=O)[O][Sn]([CH2]CCC)([CH2]CCC)[CH2]CCC", "growth": "-86.1% (active)"}, {"compound": "C[C@H](NC(=O)c1snnc1C1CC1)c1c(F)cccc1Cl", "growth": "115%"}, {"compound": "CC(C)c1cccc(C#N)c1", "growth": "93.4%"}, {"compound": "CN1C(=O)N(C)C2C1NN=c1s/c(=C\\c3ccc(Br)cc3)c(=O)n12", "note": "(stereo unspecified)", "growth": "46%"}, {"compound": "O=C1SCN(Cc2ccccc2)CN1Cc1ccccc1", "growth": "70.9%"}, {"compound": "C[N+](C)(C)CC(=O)N/N=C\\c1ccco1", "growth": "106%"}, {"compound": "COc1cc(C2CC(c3ccc(Cl)cc3)=NN2C(C)=O)ccc1Oc1nc2c(c(=O)n(C)c(=O)n2C)n1C", "note": "(stereo unspecified)", "growth": "-8% (active)"}, {"compound": "CCN1CCN(Cc2ccc(NC(=O)Nc3ccc(-n4ccc5c(NC(=O)c6ccccc6)nccc54)cc3)cc2C(F)(F)F)CC1", "growth": "-69.6% (active)"}, {"compound": "Nc1nc(N)c2cc(NCc3ccc(Cl)c(Cl)c3)ccc2n1", "growth": "-83% (active)"}, {"compound": "O=c1oc2ccccc2cc1-c1cc(-c2ccc(-c3cc(-c4cc5ccccc5oc4=O)nc(-c4cc5ccccc5oc4=O)c3)cc2)cc(-c2cc3ccccc3oc2=O)n1", "growth": "103%"}, {"compound": "C=C1C(=O)O[C@H]2[C@H]1CC/C(COC(=O)N[C@@H](Cc1c[nH]c3ccccc13)C(=O)OC)=C\\CC[C@@]1(C)O[C@@H]21", "growth": "11.5%"}, {"compound": "COc1cc(OC)c(Cl)cc1N", "growth": "111%"}, {"compound": "COC(=O)c1ccc2c(c1)nc(-c1cc3ccccc3[nH]c1=O)n2-c1cc(C(C)(C)C)[nH]n1", "growth": "78.5%"}, {"compound": "Fc1ccc(-c2nc(-c3ccc(-c4nc5ccc(F)cc5[nH]4)cc3)no2)cc1", "growth": "87.8%"}, {"compound": "CCCC(CCC)(C(N)=O)C(=O)O", "growth": "102%"}, {"compound": "CNC(=O)OC1C(O[C@H]2C[C@H]3[C@@H]4CC=C5C[C@@H](O)CC[C@]5(C)[C@H]4CC[C@]3(C)[C@H]2[C@H](C)C(=O)CCC(C)C)OCC(O)C1OC1OCC(O)C(O)C1OC(=O)c1ccc(OC)cc1", "note": "(stereo partly specified)", "growth": "-54.9% (active)"}, {"compound": "CC(=O)O[C@@H]1CC2C(C)(C)CCCC2(C)C2=C1C(=O)C(C(C)C)=CC2=O", "note": "(stereo partly specified)", "growth": "-52% (active)"}, {"compound": "CC(=O)Oc1c(Cl)c(Cl)c(Cl)c(Cl)c1Cl", "growth": "94.1%"}, {"compound": "Oc1c(C(Nc2ccccc2Br)c2ccccc2)ccc2cccnc12", "note": "(stereo unspecified)", "growth": "14.5%"}, {"compound": "O=C1C(Cl)=C(Nc2cccc3ccccc23)C(=O)c2ccccc21", "growth": "74.7%"}, {"compound": "Nc1c(C(=O)Nc2ccccc2)sc2nc3c(cc12)C(=O)CCC3", "growth": "52.8%"}, {"compound": "CCOCCNc1ccc(S(=O)(=O)c2ccc(N)cc2)cc1N", "growth": "92.8%"}, {"compound": "CCCCSc1ncnc2c1ncn2C1CCCCO1", "note": "(stereo unspecified)", "growth": "108%"}, {"compound": "CCNCCCn1c2c(c3ccc(Cl)cc3c1=O)C(=O)c1cc(OC)cnc1-2", "growth": "65.9%"}, {"compound": "COc1ccc2nc3ccccc3c(NCc3ccc(C)cc3)c2c1", "growth": "-7.97% (active)"}, {"compound": "C=CCOC(=O)C1=C(C)NC2=C(C(=O)CCC2)C1c1ccc(F)cc1", "note": "(stereo unspecified)", "growth": "92.8%"}, {"compound": "O=C(O)C(CCc1ccccc1)NCc1ccccc1", "note": "(stereo unspecified)", "growth": "99.4%"}, {"compound": "COc1ncnc2[nH]cc(CN3CCN(c4ccc(F)cc4)CC3)c12", "growth": "99.8%"}, {"compound": "O=S(=O)(Cc1ccc(Cl)cc1Cl)c1ccc(Cl)cc1", "growth": "77.4%"}, {"compound": "COc1ccc(-c2nc3ccccc3n3cccc23)cc1", "growth": "109%"}]}]}
